± gives the standard deviation.

The assay deals with EfPiwi piRISC loaded with L1MC piRNA (26 nt). Kind of assay: pre-steady-state target cleavage rate (min^-1); auxiliary factor: 500 nM Ephydatia muelleri Gtsf1; guide: L1MC piRNA 5'p-UAACUAAAUACUAUGCAAGCUGUAGG; MIWI and MILI are mouse PIWI proteins and EfPiwi is from a freshwater sponge; tags in brackets are library labels; higher = faster piRNA-guided slicing of the target. The method, boiled down: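 Cleave-'n-Seq used a transcribed, DNA-blocked target RNA library at 0.1 nM and active affinity-purified piRISC with one synthetic guide at 1 nM, with or without 500 nM GTSF1 partner protein, in HEPES–potassium acetate buffer at 33 °C for 0–8 or 0–960 min. Uncleaved targets were sequenced and normalised to depth and to weakly complementary targets, and three trials were pooled with k3 capped at 0.0001 min^-1. The pre-steady-state cleavage rate was estimated by a burst-and-steady-state fit.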
Consider UCCUGGUACACCUUGCAUAGUAAUUAGUUA, for which the “pre-steady-state target cleavage rate” value was determined as 0.00464 ± 0.0027.

As to UCCUGGUAGAGCUUGCAUAGUAUUUUGUUA, the “pre-steady-state target cleavage rate” value is 0.00292 ± 0.0029.

Turning to UCCUGCUACAGCUUGCAUAGUAUAAAGUUA, the “pre-steady-state target cleavage rate” value was 0.00347 ± 0.0022.

Regarding UCCUGCUACAGCUUGCAUAGUAGUUAGUUA, the “pre-steady-state target cleavage rate” value was found to be 0.00461 ± 0.0015.

Consider UCCUGCUACAGCUUACAUAGUAUUUAGUUA, for which the “pre-steady-state target cleavage rate” value was determined as 0.0151 ± 0.0038.

In the case of UCCUGGAUCAGCUUGCAUAGUAUUUACAAA, the “pre-steady-state target cleavage rate” value was found to be 0.00404 ± 0.002.

Consider UCCUGGAUGUCGAUGCAUAGUAUUUAGUAA, for which the “pre-steady-state target cleavage rate” value turned out to be 0.00329 ± 0.0032.

Consider UCCUGGAACAGCUUACAUAGUAUUUAGUUA, for which the “pre-steady-state target cleavage rate” value was 0.0502 ± 0.012.

With UCCUGGAUGUGCUUAGCAUAGUAUUUAGUUA, the “pre-steady-state target cleavage rate” value was 0.00497 ± 0.0028.

In the case of UCCUGGAUGUGCUUGCAUAGUAUUUAGUAA, the “pre-steady-state target cleavage rate” value worked out at 0.00442 ± 0.002.

Turning to UCCUGCUACUCCUUGCAUAGUAUUUAGUAA, the “pre-steady-state target cleavage rate” value was 0.00443 ± 0.003.

Take UCCUCCAUCAGCUUGCAUAGUAUUUAGUUA: the “pre-steady-state target cleavage rate” value came to 0.0155 ± 0.005.

With UCCUCCUUCAGCAUGCAUAGUAUUUAGUUA, the “pre-steady-state target cleavage rate” value is 0.0621 ± 0.018.

As for UCCUGCUACACCUUGCAUAGUAUUUAGUAA, the “pre-steady-state target cleavage rate” value is 0.00559 ± 0.0032.

UCCUGGAUCAGCUUGCAAUGUAUUUAGUUA: the “pre-steady-state target cleavage rate” value worked out at 0.00462 ± 0.0039.

On to UCCUGGUACAGCAUGCAUAGUAUUUAGAUA, for which the “pre-steady-state target cleavage rate” value amounted to 0.00412 ± 0.0025.

With UCCUGGUACAGCUUACAUAGUAUUUAGUUA, the “pre-steady-state target cleavage rate” value is 0.0283 ± 0.0076.

As for UCCUGGAUCAAGCUUGCAUAGUAUUUAGUUA, the “pre-steady-state target cleavage rate” value came out at 0.0542 ± 0.012.

As to UCCUGGAUGACGCUUGCAUAGUAUUUAGUUA, the “pre-steady-state target cleavage rate” value turned out to be 0.0537 ± 0.014.

As for UCCUGGAACAGCUCGCAUAGUAUUUAGUUA, the “pre-steady-state target cleavage rate” value was 0.0171 ± 0.0048.

Regarding UCCUGCUUCAGCUUGCAUAGUAUUUAGAUA, the “pre-steady-state target cleavage rate” value is 0.00521 ± 0.0024.

UCCUGGAUGUGCUUGCCUAGUAUUUAGUUA: the “pre-steady-state target cleavage rate” value turned out to be 0.00934 ± 0.0027.

Take UCCUCCUACAGCUUGCAUAGAUAUUUAGUUA: the “pre-steady-state target cleavage rate” value was 0.00501 ± 0.0032.

As to UCCUGGUACAGUUUGCAUAGUAUUUAGUUA, the “pre-steady-state target cleavage rate” value is 0.00421 ± 0.0025.

With UCCUGGAUCAGCUUCCAAAGUAUUUAGUUA, the “pre-steady-state target cleavage rate” value was 0.00404 ± 0.0027.

Take UCCUGCUACAGCUUGCAUAGUUAUUAGUUA: the “pre-steady-state target cleavage rate” value turned out to be 0.00354 ± 0.0022.

Turning to UCCUGGUACAGCUUGGAUAGUAUAUAGUUA, the “pre-steady-state target cleavage rate” value is 0.00702 ± 0.0025.

In the case of UCCUGGAACAGCUUGCCUAGUAUUUAGUUA, the “pre-steady-state target cleavage rate” value turned out to be 0.0399 ± 0.013.

With UCCUGCUACAGCAUGCAUAGUAUUUAGUAA, the “pre-steady-state target cleavage rate” value was determined as 0.00673 ± 0.0029.

Consider UCCUCCUACAGCUUGCUUAGUAUUUAGUUA, for which the “pre-steady-state target cleavage rate” value stood at 0.0424 ± 0.012.

In the case of UCCUGCUACAGGUUGCAUACUAUUUAGUUA, the “pre-steady-state target cleavage rate” value was found to be 0.00621 ± 0.0019.

Turning to UCCUCGAUCAGCUUGCAUAGUAUUUAGUUA, the “pre-steady-state target cleavage rate” value came out at 0.121 ± 0.023.

With UCCUCCAACAGCUAGCAUAGUAUUUAGUUA, the “pre-steady-state target cleavage rate” value came to 0.00798 ± 0.0027.

With UCCUGGAACAGCUUGCUUAGUAUUUAGUUA, the “pre-steady-state target cleavage rate” value turned out to be 0.0181 ± 0.005.

UCCUGAUACAGCUUGCAUAGUAUUUAGUUA: the “pre-steady-state target cleavage rate” value worked out at 0.0427 ± 0.014.

On to UCCUGGAACAGCUUGCAUAGAAUUUAGUUA, for which the “pre-steady-state target cleavage rate” value came out at 0.0051 ± 0.0017.

Turning to UCCUGGUACAGCUAGCAAAGUAUUUAGUUA, the “pre-steady-state target cleavage rate” value came out at 0.00688 ± 0.0029.

Regarding UCCUGGAACAGCAUGCAUAGUAUUAAGUUA, the “pre-steady-state target cleavage rate” value amounted to 0.00499 ± 0.0017.

For the sequence UCCUGGAACAGCUUGCAUAGUAUUUAGUAUA, the “pre-steady-state target cleavage rate” value turned out to be 0.00935 ± 0.005.

For the sequence UCCUCCUACAGGUUGCAUAGUAUUAAGUUA, the “pre-steady-state target cleavage rate” value was 0.00576 ± 0.0023.

The record behind these values is the supplement of paper PMC10338343.
